Screening results: PubChem BioAssay, The Scripps Research Institute Molecular Screening Center
Only some compounds are listed: those with a hit (about 2.3% of all), similar ones and a draw of the others.
M1 antag: human CHRM1 antagonism; hit rate 1.3% among 360,000; P11229; inhibition, % at 3 µM; CHO-K1 hM1, Fluo-8 calcium fluorescence, ACh EC80 antagonist; AID 588852;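 active = percent inhibition above its own plate's cutoff, namely the mean of that plate's compound wells plus 3 SD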;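 note: peak over basal fluorescence ratio during 140 s after agonist addition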
Target sequence (P11229 whole entry, looked up): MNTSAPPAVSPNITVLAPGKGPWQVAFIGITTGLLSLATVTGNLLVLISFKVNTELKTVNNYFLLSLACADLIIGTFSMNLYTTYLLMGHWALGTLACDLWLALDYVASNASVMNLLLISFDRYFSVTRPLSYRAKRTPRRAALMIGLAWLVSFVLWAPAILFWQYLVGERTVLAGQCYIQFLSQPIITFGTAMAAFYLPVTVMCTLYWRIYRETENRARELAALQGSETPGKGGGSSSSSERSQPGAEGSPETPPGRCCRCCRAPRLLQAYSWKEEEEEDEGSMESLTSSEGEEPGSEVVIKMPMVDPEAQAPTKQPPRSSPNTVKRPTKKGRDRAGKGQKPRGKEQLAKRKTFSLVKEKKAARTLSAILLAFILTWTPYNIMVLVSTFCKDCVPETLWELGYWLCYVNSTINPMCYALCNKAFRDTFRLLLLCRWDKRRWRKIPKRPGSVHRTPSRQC
CHO-K1 Ca antag: nonselective inhibitor or artifact in parental CHO-K1 cells; ATP-induced calcium, Fluo-8 fluorescence; inhibition, % at 3 µM; hit rate 0.6% among 360,000;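 active = inhibition above a per-plate cutoff, the plate's mean sample inhibition plus 3 SD, cut at about 24% in these data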
M1 PAM parental: nonselective activator or artifact in parental CHO-K1 calcium assay; hit rate 0.02% among 360,000; ATP EC20, Fluo-8 calcium fluorescence; 0% at ATP EC20, 100% at ATP max; activation, % at 3 µM; AID 602247;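 active = activation above the run cutoff, the mean activation of all test compounds plus 3 SD, cut at about 40% in these data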;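 note: peak over basal fluorescence ratio in a 140 s read after ATP addition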
M1 ag parental: counter-screen for M1 agonists: effect in parental CHO-K1 cells | Fluo-8 calcium fluorescence; scaled to maximal ATP response, vehicle zero | activation, % at 3 µM | hit rate 0.48% among 360,000 | AID 602248; in the data active = activation above about 15%;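 note: untransfected CHO-K1 host cells lacking M1 receptor as counterscreen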
CHRM1 agonist: human M1 muscarinic receptor agonism; P11229; CHO-K1 hM1, Fluo-8 calcium fluorescence, agonist mode; 0% DMSO, 100% acetylcholine EC100; activation, % at 3 µM; hit rate 0.33% among 360,000; AID 588814;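 active = activation above the run's mean compound activation plus 3 SD, cut at about 16% in these data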;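 note: peak over basal fluorescence ratio within a 140 s kinetic read after compound addition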
CHRM1 PAM: positive allosteric modulators of human M1 muscarinic receptor; P11229; activation, % at 3 µM; CHO-K1 hM1, Fluo-8 calcium fluorescence, ACh EC20; 0% = ACh EC20, 100% = maximal ACh; hit rate 0.088% among 360,000; in the data active = activation above about 19%, passing the limit was not always enough
Each line names hits and unclear results; the compound was inactive in the other large screens.

COc1ccc(S(=O)(=O)Nc2cccc(N(C)S(C)(=O)=O)c2)cc1Br	M1 ag parental 15.6
COc1ccc(-c2c(C(=O)c3ccccc3)[nH]c(N)c2C(=O)NCc2ccccc2)cc1OC	none (no result: M1 antag, CHRM1 agonist, CHRM1 PAM)
COc1ccc(CNC(=O)C(c2ccc(C)o2)N(Cc2cccs2)C(=O)Cc2cccs2)cc1 (stereo unspecified)	M1 antag 40.3
Cc1ccc(S(=O)(=O)N2CCc3ccccc3CC2)cc1	none
CN(C)CC/C=C1/c2cc(F)ccc2CSc2ccc(F)cc21	M1 antag 100
CC(=O)c1cc2cccc(OC3(C)CCN(Cc4ccc(-c5ccccn5)cc4)C3)c2o1 (stereo unspecified)	M1 antag 35
CN(C)CCC#CC(O)(c1ccccc1)c1ccccc1	M1 antag 65.0
O=C1Nc2ccccc2C(=O)N2[C@H](c3ccc(F)cc3)[C@@H]3C(=O)N(Cc4ccccc4)C(=O)[C@@H]3[C@H]12	CHRM1 agonist 36
Cc1noc(C)c1C(=O)OC(C)C(=O)c1ccc(C(C)(C)C)cc1 (stereo unspecified)	none
CC(C)C(=O)N1CCC1(C)C(=O)NCc1ccc(C(C)(C)C)cc1 (stereo unspecified)	none
Nc1nc2c(ncn2[C@@H]2O[C@H](CNCc3cnc(N4CCOCC4)s3)[C@@H](O)[C@H]2O)c(=O)[nH]1	none
c1ccc(-n2cc(CN3CCCC3)c(-c3ccc4c(c3)OCO4)n2)cc1	M1 ag parental 20
CCN(c1ccccc1)S(=O)(=O)c1ccc(NC(=O)c2nc(S(C)(=O)=O)ncc2Cl)cc1	none
Cc1ccc2nc(-c3ccco3)c(CC(C)(C)C)n2c1	none
O=C(Nc1ccccn1)c1ccc2c(c1)S(=O)(=O)c1ccccc1C2=O	none
CO[C@H](C(=O)N(C)C[C@@H]1OCc2ccccc2-c2c(n(C)c3ccccc23)C(=O)N([C@H](C)CO)C[C@@H]1C)c1ccccc1	none
Cc1cc([N+](=O)[O-])cc2c1NC(=O)C2(O)N1CCCCCC1 (stereo unspecified)	M1 ag parental 15.2
Cc1nn(-c2ccccc2)c2ncc(C(=O)c3cc(Cl)ccc3O)cc12	none
CCOc1cc(/C=C(\C#N)C(=O)NCc2cccnc2)ccc1O	CHO-K1 Ca antag 32
Cc1ccc(NC(=O)CCCCCC2NC(=O)NC2C)cc1 (stereo unspecified)	none
Cc1ccc(NS(=O)(=O)c2ccc(C(=O)N3CC(C)OC(C)C3)cc2)cc1 (stereo unspecified)	M1 ag parental 33, CHRM1 agonist 39
CN(C)C(CNC(=O)c1cc(S(=O)(=O)N(C)Cc2ccccc2)ccc1Cl)c1ccco1 (stereo unspecified)	M1 antag 31
CCOC(=O)c1c(C)[nH]c(C(=O)COC(=O)c2ccc(N3CCCC3=O)cc2)c1C	CHO-K1 Ca antag 27
O=C(NCC(c1ccco1)N1CCCC1)c1ccccc1F (stereo unspecified)	none
CN1CCC(C2(O)c3ccccc3CSc3sccc32)CC1 (stereo unspecified)	none
CC1CN(c2nc3c(c(=O)n(Cc4ccc(Cl)cc4)c(=O)n3C)n2C)CC(C)O1 (stereo unspecified)	CHO-K1 Ca antag 27.7
CC1CN(C(=O)CSc2nc(N)c(NC(=O)c3ccc(C(F)(F)F)cc3)c(=O)[nH]2)CC(C)O1 (stereo unspecified)	none
CSC1=NC=C(C#N)C2=NC(c3ccc(Cl)cc3)NN12 (stereo unspecified)	none
COc1cc(/C=C/CNC[C@H]2O[C@@H](n3cnc4c(N)ncnc43)[C@H](O)[C@@H]2O)ccc1O	none
Cc1cc(N2CCCCCC2)nc(-c2ccccc2O)n1	none
O=C(CC1CC2CCC1C2)N1CCN(S(=O)(=O)c2ccc(C(F)(F)F)cc2)CC1 (stereo unspecified)	none
O=C(Nc1cccc(Cl)c1)Nc1ccc(Br)cc1F	M1 antag 33
O=C(c1ccccc1)c1c2c(cc3sc4ccccc4[n+]13)-c1cccc3cccc-2c13	M1 antag 46, CHO-K1 Ca antag 24, M1 ag parental 24, CHRM1 agonist 34
CC(C)Cn1c(N)c(C(=O)COC(=O)/C=C/c2ccccc2)c(=O)n(C)c1=O	M1 antag 30, CHO-K1 Ca antag 28
Cc1cc(C)n(CC(=O)N2c3ccccc3Sc3ccccc32)n1	M1 antag 38
COc1cccc(OC)c1OCCCN1CCC(Cc2ccccc2)CC1	M1 antag 45.3
O=C(Nc1ccc(N2CCN(C(=O)c3ccccc3)CC2)cc1)c1ccc2c(c1)OCCO2	M1 ag parental 16
CCOC(=O)C1=C[C@@H](C(C)C)N(S(=O)(=O)c2ccc(C)cc2)[C@H]1c1ccc(C(F)(F)F)cc1	none
CC(=O)Nc1cccc(-c2csc(C(O)c3ccc(F)cc3)n2)c1 (stereo unspecified)	none
CS(=O)(=O)N1CCN(CC2CC3C=CC2C3)CC1 (stereo unspecified)	CHRM1 agonist 45
CCc1sc(C(=O)Nc2ncccc2O)cc1C	CHRM1 PAM 25.3
Cc1[nH]c(=S)[nH]c(=O)c1Cc1c(O)ccc2ccccc12	CHRM1 agonist 35.0, CHRM1 PAM 27.4
Cc1cc(OC2CCCCC2)nc(NCc2ccccc2)n1	none
Cc1cc(C)cc(C(O)c2ncc(-c3ccccc3Cl)[nH]2)c1 (stereo unspecified)	none
O=Cc1cn(-c2ccccc2)nc1-c1ccccc1	none
Cc1sc2ccccc2[n+]1CC(=O)c1ccccc1	none
COCCCNC(=O)c1ccccc1Sc1ccc(NC(C)=O)nc1	CHO-K1 Ca antag 23.8
COc1ccc(C(=O)NC(C(=O)OCC(=O)Nc2sccc2C(N)=O)C(C)C)cc1 (stereo unspecified)	none
CN(CCCNC(=O)c1cccc(N2CCCC2=O)c1)c1ccccc1	M1 antag 30
CCc1nn(CC(=O)NCCCN2CCc3ccccc3C2)c(=O)c2cc3sccc3n12	M1 antag 43.7
CC(=O)Nc1ccc(Sc2ncccc2C(=O)Nc2ccc(OC(F)(F)F)cc2)cn1	M1 antag 64.2, CHO-K1 Ca antag 58.7, M1 ag parental 52.9, CHRM1 agonist 65.8
CCCCN(C=O)c1c(CC)nc2c(OCc3ccc(C(F)(F)F)cc3)cccn12	none
CCc1nc2ccc(C(=O)Nc3cccc(NS(C)(=O)=O)c3)cn2c1N(C)CCN1CCOCC1	none
CC(C)(C)c1ccc(-c2cn(-c3ccc(Br)cc3)c3[n+]2CCCS3)cc1	M1 antag 79
CC(=O)n1cc([C@H]2C=C(C(=O)NCc3ccccc3)O[C@@H](OCc3ccc(CO)cc3)C2)c2ccccc21	none
Cc1[nH]c(=O)sc1C(=O)NCc1ccc([N+](=O)[O-])cc1	CHO-K1 Ca antag 35
CN(C)C(=O)c1cccc(-c2cccc(-c3nc(C(=O)NCc4ccccc4)cc4c3[C@@H](CCO)N(S(=O)C(C)(C)C)C4)c2)c1 (stereo partly specified)	CHO-K1 Ca antag 25
